Assay results from PubChem BioAssay (EPA / NIEHS).
The source made the active and inactive calls. Rule for the calls: active = hit-call score of the fitted dose curve at least 0.9, where 1 is the maximum; inactive = score below 0.9.

The compounds below were run on CD40, CD40 (gene 958) (assay: BSK_IMphg_CD40: BioMAP Diversity Plus: IMphg Assay for CD40 Biomarker Activity (AID 2284288)). Conditions: primary human endothelial cells with macrophages.
Protocol: BSK_IMphg is a cell-based, multiplexed-readout assay that uses venular endothelial cells and macrophages, a human vascular primary cell, with measurements taken at 24 hours after chemical dosing in a microplate: 96-well plate.BSK_IMphg_CD40 is an assay component measured in the BSK_IMphg assay. It measures CD40 antibody related to regulation of gene expression using ELISA technology.Data from the assay component BSK_IMphg_CD40 was analyzed at the endpoint, BSK_IMphg_CD40, in the positive analysis fitting direction relative to DMSO as the negative control and baseline of activity. Using a type of binding reporter, gain or loss-of-signal activity can be used to understand protein changes. To generalize the intended target to other relatable targets, this assay endpoint is annotated to the 'cytokine' intended target family, where the subfamily is 'inflammatory factor'.
The levels of cell surface (or secreted, indicated by the prefix "s") biomarker endpoints were measured by ELISA. Overt cytotoxicity to cells in confluent adherent cultures (all systems other than the BT system) was assessed by measuring total protein levels using sulforhodamine B (SRB) staining in parallel cultures at the time of biomarker measurements, indicated as SRB endpoints. For proliferation assays for adherent cell types, individual cell types are cultured at sub-confluence and relative cell numbers quantified by SRB staining at time points optimized for each system (48 h: 3C and CASM3C systems; 72 h: BT and HDF3CGF systems; 96 h: SAg system). SRB was performed by staining cells with 0.1% SRB after fixation with 10% TCA and reading wells at 560 nm.Viability and proliferation of PBMC (T cells) was quantified by Alamar Blue reduction for the SAg and BT systems. For PBMC viability (referred to as PBMC Cytotoxicity within the assay endpoint names), cells were plated (75,000/well in a 96-well plate) and then chemical samples added for 1 h before addition of activators, SEB and TSST-1 (20 ng/mL final concentration each). Cells were incubated for 90 h. Then, Alamar Blue (20 uL/well) (Invitrogen, Cat DAL1100) was added for 6 h, and the plates were read with a fluorescence microplate reader at 546/580 nm (excitation/emission). For PBMC proliferation, cells were plated and activated as above but incubated for only 16 h prior to addition of Alamar Blue. Plates were read after 6 h.

SMILES | outcome
O=C(Cl)C(F)(F)C(F)(F)C(F)(F)C(=O)Cl | inactive
O=S(=O)(O)CCC(F)(F)C(F)(F)C(F)(F)C(F)(F)C(F)(F)C(F)(F)F | inactive
OCCC(F)(F)C(F)(F)C(F)(F)C(F)(F)F | inactive
FC(F)=C(F)C(F)(F)C(F)(F)C(F)(F)C(F)(F)C(F)(F)C(F)(F)F | inactive
OC(O)(C(F)C(O)(O)C(F)(F)F)C(F)(F)F | inactive
NCC(F)(F)C(F)(F)C(F)(F)C(F)(F)F | inactive
FC(F)C(F)(F)COCC1CO1 (stereo not given) | inactive
FC(F)(F)COC(OCC(F)(F)F)OCC(F)(F)F | inactive
C[Si](C)(C)C(F)(F)C(F)(F)C(F)(F)F | inactive
FC(F)(F)C(F)(F)C(F)(F)C(F)(F)C(F)(F)C(F)(F)I | inactive
